Results on 17 compounds are retold here after PubChem BioAssay.

For orientation: inhibition means the change of the read-out against control, counted positive when it falls.

Values without a mark were called inactive. The rule behind the calls is not given here.

The target of the test is Pantothenate synthetase (Mycobacterium tuberculosis (strain ATCC 25618 / H37Rv)) (UniProt P9WIL5). Briefly: Coupled enzyme confirmation of inhibitors against recombinant Mtb PanC (AID 375).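 Note: 0% = full reaction with vehicle and 100% = no enzyme background.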 The conditions noted are these: coupled enzyme assay; at 10 µM, active compounds read high.
Pantothenate synthetase (Mycobacterium tuberculosis (strain ATCC 25618 / H37Rv)), sequence (P9WIL5 whole entry, looked up): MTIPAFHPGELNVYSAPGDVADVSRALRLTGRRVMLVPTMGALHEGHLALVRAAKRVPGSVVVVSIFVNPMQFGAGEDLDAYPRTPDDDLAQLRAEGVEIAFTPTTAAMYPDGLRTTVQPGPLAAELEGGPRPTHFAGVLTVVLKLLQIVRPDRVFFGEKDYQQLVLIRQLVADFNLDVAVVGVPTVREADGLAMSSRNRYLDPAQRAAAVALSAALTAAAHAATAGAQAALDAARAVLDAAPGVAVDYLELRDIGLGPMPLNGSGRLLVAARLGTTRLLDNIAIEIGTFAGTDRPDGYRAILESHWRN

With `COc1ccc(C(=O)Nc2cccc(-c3nc4ncccc4o3)c2C)cc1OC`, the inhibition was 2%.
Consider `CCn1cc(C(=O)NCC2COc3ccccc3O2)c2cc(OC)c(OC)cc2c1=O` (configuration not stated), for which the inhibition was 11%.
For `COc1ccc(-c2nnc3ccc(SC(C(C)=O)C(C)=O)nn23)cc1OC`, the inhibition is 2%.
As to `CCOC(=O)N1CCN(C(=O)COc2ccc(S(=O)(=O)NC3CCCCC3)cc2C)CC1`, the inhibition is 2%.
As for `COc1ccc(OC)c(Nc2nc(-c3sc(N)nc3C)cs2)c1`, the inhibition was 0%.
Consider `CCN(CC(=O)NC1CCS(=O)(=O)C1)C(=O)C(c1ccccc1)c1ccccc1` (configuration not stated), for which the inhibition is 1%.
In the case of `CCOC(=O)N1CCN(C(=O)Nc2ccc(Cl)cc2)CC1` it was 0%; in that of `CCn1nccc1C(=O)Nc1cc(Cl)ccc1Cl`, 0%; in that of `CC1(C)CC(=O)c2cnc(NC(=O)CCc3ccccc3)nc2C1`, 0%.
In the case of `Cc1cc(CN2CCN(CCC#N)CC2)c(O)c(C2(C)CCCCC2)c1` it was 0%; in that of `CN(Cc1ccccc1)C(=O)CNC(=O)Cn1cnc2ccccc2c1=O`, 0%.
For `CS(=O)(=O)N1CCN(c2ccccc2NC(=O)c2cccs2)CC1`, the inhibition was 2%.
As for `Cc1cccc(OCC(=O)Nc2ccc(N3CCCC3)cc2)c1C`, the inhibition is 0%.
As for `CC1CCCCN1C(=O)Cn1nnc(-c2cccnc2)n1` (configuration not stated), the inhibition is 0%.
Consider `COCCn1nnnc1C(c1cc2ccc(OC)cc2[nH]c1=O)N1CCc2ccccc2C1` (configuration not stated), for which the inhibition is 0%.
In the case of `CCN(CC)S(=O)(=O)c1ccc(Br)c(OC)c1`, the inhibition is 0%.
On to `C=C(C)c1cccc(C(C)(C)NC(=O)NCC2CCCO2)c1` (configuration not stated), for which the inhibition was 2%.
